# Source: article PMC7862700, “An all-to-all approach to the identification of sequence-specific readers for epigenetic DNA modifications on cytosine”
# Assays:
# Assay in all cases: DAPPL (digital affinity profiling via proximity ligation, sequencing); 10 mM Tris-HCl pH 7.5, 50 mM NaCl, 1 mM DTT, 4% glycerol, room temperature, 30 min; GST-TFs on glutathione beads, 16-mer random dsDNA library, 0.1% formaldehyde crosslink after washing; high values mean tight binding
# FLI1 = biological target: T1, FLI1 (Homo sapiens, UniProt Q01543 1-452); conditions: protein: recombinant; tags: N-terminal GST; dsDNA, one strand shown
# T1 sequence: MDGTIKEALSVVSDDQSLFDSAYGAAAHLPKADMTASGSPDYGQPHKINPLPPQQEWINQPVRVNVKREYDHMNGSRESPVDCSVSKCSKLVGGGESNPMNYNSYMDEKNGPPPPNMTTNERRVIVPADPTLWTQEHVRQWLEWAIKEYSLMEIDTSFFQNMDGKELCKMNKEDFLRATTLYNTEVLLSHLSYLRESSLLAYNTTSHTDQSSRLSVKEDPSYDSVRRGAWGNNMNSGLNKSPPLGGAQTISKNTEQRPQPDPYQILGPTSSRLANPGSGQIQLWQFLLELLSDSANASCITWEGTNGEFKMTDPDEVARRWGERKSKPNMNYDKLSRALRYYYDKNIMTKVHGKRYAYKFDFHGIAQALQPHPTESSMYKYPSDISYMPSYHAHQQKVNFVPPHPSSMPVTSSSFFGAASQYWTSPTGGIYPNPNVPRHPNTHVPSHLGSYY
# In short: (§1)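 GST fusions of human transcription factors were expressed in yeast and captured with glutathione beads. Once given DNA barcodes and pooled alongside a tag-only sample, they were incubated for 30 min at room temperature with 200 nmole of a random double-stranded 16-mer DNA library in Tris/NaCl/DTT/glycerol buffer, then washed, crosslinked (0.1% formaldehyde), proximity-ligated, PCR-amplified and sequenced on an Illumina NextSeq500. The binding signal of each hexamer is its read frequency for a factor divided by its frequency for the tag-only sample.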
# ELK1 = biological target: T2, ELK1 (Homo sapiens, UniProt P19419 1-428); conditions: protein: recombinant; tags: N-terminal GST; dsDNA, one strand shown
# T2 sequence: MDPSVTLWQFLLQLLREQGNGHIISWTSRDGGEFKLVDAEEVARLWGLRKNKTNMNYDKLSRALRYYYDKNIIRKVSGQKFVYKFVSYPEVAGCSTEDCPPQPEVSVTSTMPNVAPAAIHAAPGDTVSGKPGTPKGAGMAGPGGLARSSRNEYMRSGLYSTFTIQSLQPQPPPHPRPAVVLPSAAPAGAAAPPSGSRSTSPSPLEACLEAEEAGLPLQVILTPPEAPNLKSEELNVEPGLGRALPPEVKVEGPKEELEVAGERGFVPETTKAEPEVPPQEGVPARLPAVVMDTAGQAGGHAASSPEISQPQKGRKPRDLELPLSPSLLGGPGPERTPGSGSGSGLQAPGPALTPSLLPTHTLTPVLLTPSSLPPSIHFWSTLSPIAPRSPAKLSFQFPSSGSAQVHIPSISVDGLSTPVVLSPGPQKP
# In short: as §1
# GABPA = biological target: T3, GABPA (Homo sapiens, UniProt Q06546 1-454); conditions: protein: recombinant; tags: N-terminal GST; dsDNA, one strand shown
# T3 sequence: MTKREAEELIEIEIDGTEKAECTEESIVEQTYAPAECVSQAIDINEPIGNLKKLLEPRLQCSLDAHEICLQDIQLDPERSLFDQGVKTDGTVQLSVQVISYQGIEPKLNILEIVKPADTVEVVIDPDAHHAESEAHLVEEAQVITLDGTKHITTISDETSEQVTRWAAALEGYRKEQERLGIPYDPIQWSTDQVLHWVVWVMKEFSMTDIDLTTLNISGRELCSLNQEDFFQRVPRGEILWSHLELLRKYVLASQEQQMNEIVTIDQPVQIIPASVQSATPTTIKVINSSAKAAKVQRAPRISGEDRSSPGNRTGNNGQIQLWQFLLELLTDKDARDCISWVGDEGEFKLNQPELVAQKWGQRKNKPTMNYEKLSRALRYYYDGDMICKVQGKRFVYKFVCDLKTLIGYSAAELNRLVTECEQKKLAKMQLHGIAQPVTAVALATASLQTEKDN
# In short: as §1
# ERG = biological target: T4, ERG (Homo sapiens, UniProt P11308 1-479); conditions: protein: recombinant; tags: N-terminal GST; dsDNA, one strand shown
# T4 sequence: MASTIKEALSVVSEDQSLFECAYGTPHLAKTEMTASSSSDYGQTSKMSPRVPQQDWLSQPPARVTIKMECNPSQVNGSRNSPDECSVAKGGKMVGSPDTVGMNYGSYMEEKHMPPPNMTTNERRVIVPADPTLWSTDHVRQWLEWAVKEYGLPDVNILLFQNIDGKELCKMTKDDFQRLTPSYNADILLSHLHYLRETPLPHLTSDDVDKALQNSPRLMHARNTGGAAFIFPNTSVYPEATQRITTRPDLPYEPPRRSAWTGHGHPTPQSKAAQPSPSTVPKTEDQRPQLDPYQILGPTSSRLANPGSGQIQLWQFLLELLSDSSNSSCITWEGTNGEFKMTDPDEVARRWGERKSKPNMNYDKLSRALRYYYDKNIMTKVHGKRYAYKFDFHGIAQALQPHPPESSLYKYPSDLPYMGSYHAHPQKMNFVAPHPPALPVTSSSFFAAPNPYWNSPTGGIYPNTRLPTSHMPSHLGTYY
# In short: as §1
# ELF1 = ELF1 (Homo sapiens, UniProt P32519 1-619); conditions: protein: recombinant; tags: N-terminal GST; dsDNA, one strand shown
# ELF1, sequence (P32519 whole entry): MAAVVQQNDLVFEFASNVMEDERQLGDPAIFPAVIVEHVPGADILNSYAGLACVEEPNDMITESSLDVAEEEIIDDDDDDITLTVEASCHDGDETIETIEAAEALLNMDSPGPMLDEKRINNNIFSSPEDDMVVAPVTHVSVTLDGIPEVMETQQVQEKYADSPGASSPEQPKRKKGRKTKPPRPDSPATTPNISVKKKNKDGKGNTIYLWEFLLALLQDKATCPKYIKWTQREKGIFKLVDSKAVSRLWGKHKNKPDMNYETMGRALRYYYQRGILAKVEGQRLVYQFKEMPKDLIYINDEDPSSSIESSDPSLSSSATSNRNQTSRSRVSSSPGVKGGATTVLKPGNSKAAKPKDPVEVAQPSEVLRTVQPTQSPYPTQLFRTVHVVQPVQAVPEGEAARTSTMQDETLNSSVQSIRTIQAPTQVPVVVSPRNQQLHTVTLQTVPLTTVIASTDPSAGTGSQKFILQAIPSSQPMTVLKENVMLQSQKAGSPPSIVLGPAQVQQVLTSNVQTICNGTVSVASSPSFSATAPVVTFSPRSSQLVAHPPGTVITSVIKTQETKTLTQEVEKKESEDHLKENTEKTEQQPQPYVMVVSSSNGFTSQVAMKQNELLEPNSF
# In short: as §1
# EHF = biological target: T5, EHF (Homo sapiens, UniProt Q9NZC4 1-300); conditions: protein: recombinant; tags: N-terminal GST; dsDNA, one strand shown
# T5 sequence: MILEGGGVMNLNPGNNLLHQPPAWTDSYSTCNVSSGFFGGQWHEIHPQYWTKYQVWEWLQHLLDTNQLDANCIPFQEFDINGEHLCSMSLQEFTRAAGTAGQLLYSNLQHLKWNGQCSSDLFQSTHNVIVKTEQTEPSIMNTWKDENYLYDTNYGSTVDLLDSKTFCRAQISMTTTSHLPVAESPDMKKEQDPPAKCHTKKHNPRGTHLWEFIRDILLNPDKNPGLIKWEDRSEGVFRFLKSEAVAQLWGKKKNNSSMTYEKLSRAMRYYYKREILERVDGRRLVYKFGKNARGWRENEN
# In short: as §1
# SPI1 = SPI1 (Homo sapiens, UniProt P17947 1-270); conditions: protein: recombinant; tags: N-terminal GST; dsDNA, one strand shown
# In short: as §1
# SPIB = SPIB (Homo sapiens, UniProt Q01892 1-262); conditions: protein: recombinant; tags: N-terminal GST; dsDNA, one strand shown
# SPIB, sequence (Q01892 whole entry): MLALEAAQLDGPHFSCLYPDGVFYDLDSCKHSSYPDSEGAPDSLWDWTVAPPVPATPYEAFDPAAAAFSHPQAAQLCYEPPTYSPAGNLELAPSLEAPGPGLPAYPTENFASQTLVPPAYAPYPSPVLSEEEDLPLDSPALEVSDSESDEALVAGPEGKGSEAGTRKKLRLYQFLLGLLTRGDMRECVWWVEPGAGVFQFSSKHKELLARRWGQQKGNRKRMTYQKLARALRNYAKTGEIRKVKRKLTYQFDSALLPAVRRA
# In short: as §1
# ELK3 = biological target: T6, ELK3 (Homo sapiens, UniProt P41970 1-407); conditions: protein: recombinant; tags: N-terminal GST; dsDNA, one strand shown
# T6 sequence: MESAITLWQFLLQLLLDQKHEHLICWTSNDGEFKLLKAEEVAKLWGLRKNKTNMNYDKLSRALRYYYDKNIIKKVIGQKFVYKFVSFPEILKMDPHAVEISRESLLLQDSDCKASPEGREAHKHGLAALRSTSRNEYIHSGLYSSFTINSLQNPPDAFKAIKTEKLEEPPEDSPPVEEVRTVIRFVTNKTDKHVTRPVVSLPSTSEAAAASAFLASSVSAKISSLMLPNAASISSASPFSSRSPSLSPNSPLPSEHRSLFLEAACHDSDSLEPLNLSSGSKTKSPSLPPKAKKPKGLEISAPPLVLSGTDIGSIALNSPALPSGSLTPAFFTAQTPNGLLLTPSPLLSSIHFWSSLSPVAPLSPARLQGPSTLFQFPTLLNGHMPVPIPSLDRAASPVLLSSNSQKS
# In short: as §1
# FEV = biological target: T7, FEV (Homo sapiens, UniProt Q99581 1-238); conditions: protein: recombinant; tags: N-terminal GST; dsDNA, one strand shown
# T7 sequence: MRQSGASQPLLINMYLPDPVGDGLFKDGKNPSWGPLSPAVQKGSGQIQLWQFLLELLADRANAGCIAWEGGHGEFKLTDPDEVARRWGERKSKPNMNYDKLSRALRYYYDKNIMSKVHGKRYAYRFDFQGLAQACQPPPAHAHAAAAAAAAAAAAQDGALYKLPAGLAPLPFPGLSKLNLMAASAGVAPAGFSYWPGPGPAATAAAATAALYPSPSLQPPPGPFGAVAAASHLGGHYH
# In short: as §1
# ETV5 = ETV5 (Homo sapiens, UniProt P41161 1-510); conditions: protein: recombinant; tags: N-terminal GST; dsDNA, one strand shown
# ETV5, sequence (P41161 whole entry): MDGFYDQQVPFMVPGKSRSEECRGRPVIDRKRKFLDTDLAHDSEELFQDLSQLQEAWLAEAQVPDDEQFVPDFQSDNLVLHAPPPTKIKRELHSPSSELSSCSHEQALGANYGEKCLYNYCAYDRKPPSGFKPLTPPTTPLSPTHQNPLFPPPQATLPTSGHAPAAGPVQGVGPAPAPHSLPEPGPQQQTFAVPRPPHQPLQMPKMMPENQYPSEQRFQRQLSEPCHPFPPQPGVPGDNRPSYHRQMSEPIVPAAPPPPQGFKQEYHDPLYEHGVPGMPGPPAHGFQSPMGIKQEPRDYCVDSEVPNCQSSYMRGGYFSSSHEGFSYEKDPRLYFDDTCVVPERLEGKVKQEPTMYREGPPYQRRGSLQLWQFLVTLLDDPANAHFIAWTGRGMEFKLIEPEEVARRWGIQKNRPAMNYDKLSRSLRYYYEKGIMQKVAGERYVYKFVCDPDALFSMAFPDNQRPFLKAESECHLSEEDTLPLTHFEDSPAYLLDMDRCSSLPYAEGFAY
# In short: as §1
# HSF1 = HSF1 (Homo sapiens, UniProt Q00613 1-529); conditions: protein: recombinant; tags: N-terminal GST; chain copies: 3; dsDNA, one strand shown
# HSF1, sequence (Q00613 whole entry): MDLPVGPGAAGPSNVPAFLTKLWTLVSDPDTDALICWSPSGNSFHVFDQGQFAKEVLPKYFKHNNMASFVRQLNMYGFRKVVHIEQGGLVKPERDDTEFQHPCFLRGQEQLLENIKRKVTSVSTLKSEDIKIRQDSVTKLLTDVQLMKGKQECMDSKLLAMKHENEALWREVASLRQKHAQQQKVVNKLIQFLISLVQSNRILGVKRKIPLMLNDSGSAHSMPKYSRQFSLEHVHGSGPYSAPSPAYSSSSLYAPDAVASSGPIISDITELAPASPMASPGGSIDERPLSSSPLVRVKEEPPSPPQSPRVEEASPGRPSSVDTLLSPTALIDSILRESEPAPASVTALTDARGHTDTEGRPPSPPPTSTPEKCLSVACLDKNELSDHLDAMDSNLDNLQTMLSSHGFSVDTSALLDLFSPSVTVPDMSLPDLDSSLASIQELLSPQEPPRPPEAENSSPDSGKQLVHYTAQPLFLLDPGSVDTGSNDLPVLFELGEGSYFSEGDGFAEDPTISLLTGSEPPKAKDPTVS
# In short: as §1
# SPIC = biological target: T8, SPIC (Homo sapiens, UniProt Q8N5J4 1-248); conditions: protein: recombinant; tags: N-terminal GST; dsDNA, one strand shown
# T8 sequence: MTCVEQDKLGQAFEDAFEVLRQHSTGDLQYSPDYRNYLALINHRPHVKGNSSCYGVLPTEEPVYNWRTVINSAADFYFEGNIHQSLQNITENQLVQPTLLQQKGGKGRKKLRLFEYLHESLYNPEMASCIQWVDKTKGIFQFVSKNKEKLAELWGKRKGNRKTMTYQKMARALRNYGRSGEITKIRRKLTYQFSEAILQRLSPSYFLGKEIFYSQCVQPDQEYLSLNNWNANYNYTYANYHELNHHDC
# In short: as §1
# ELF4 = ELF4 (Homo sapiens, UniProt Q99607 1-663); conditions: protein: recombinant; tags: N-terminal GST; dsDNA, one strand shown
# ELF4, sequence (Q99607 whole entry): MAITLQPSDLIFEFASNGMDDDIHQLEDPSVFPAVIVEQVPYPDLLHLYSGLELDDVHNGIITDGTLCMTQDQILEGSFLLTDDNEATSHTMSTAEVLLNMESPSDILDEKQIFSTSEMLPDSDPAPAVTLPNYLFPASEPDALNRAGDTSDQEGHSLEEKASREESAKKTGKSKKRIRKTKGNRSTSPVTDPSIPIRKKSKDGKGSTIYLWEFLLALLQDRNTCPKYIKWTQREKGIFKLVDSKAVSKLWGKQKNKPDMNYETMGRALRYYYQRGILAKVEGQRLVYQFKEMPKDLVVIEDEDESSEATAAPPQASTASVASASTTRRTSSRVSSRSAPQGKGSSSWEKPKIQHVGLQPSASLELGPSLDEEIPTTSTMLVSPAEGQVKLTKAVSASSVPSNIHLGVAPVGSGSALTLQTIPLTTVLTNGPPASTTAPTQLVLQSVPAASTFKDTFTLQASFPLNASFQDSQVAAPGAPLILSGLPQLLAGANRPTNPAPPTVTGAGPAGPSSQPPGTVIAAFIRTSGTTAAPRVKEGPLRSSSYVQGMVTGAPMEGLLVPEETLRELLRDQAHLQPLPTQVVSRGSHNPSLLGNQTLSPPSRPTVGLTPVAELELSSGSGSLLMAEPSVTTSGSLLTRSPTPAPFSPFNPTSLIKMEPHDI
# In short: as §1
# ELK4 = biological target: T9, ELK4 (Homo sapiens, UniProt P28324-2 1-405); conditions: protein: recombinant; tags: N-terminal GST; dsDNA, one strand shown
# T9 sequence: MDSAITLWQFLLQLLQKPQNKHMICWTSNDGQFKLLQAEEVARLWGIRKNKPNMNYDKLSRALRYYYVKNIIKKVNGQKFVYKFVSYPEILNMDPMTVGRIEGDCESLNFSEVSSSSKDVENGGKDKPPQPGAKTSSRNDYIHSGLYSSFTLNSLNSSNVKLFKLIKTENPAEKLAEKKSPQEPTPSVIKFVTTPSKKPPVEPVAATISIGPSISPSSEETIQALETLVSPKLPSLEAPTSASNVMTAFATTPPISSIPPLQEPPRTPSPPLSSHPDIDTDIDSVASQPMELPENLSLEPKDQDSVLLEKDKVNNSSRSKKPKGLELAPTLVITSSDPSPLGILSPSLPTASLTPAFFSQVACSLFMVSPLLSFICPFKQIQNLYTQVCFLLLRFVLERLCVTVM
# In short: as §1
# ETV2 = biological target: T10, ETV2 (Homo sapiens, UniProt O00321 1-342); conditions: protein: recombinant; tags: N-terminal GST; dsDNA, one strand shown
# T10 sequence: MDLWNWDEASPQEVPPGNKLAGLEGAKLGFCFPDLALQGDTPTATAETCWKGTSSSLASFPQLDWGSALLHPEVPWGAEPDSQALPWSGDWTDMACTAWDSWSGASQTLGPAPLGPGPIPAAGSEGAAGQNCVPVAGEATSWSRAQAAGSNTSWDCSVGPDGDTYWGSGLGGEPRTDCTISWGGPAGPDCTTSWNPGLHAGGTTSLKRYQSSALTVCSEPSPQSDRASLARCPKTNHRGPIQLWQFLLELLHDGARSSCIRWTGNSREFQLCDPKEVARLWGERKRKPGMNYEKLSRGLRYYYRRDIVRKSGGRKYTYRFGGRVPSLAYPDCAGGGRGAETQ
# In short: as §1
# ELF3 = biological target: T11, ELF3 (Homo sapiens, UniProt P78545 1-371); conditions: protein: recombinant; tags: N-terminal GST; dsDNA, one strand shown
# T11 sequence: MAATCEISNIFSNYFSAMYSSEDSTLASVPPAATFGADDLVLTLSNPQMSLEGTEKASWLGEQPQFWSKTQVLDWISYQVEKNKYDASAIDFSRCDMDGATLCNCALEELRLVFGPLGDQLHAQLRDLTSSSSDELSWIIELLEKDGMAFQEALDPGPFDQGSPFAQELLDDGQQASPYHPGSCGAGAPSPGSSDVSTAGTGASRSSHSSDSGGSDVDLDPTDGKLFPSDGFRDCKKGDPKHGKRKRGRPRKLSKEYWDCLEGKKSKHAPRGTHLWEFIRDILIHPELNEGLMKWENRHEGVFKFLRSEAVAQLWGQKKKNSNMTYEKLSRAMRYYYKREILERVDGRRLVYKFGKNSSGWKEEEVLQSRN
# In short: as §1
# CRX = CRX (Homo sapiens, UniProt O43186 1-299); conditions: protein: recombinant; tags: N-terminal GST; dsDNA, one strand shown
# CRX, sequence (O43186 whole entry): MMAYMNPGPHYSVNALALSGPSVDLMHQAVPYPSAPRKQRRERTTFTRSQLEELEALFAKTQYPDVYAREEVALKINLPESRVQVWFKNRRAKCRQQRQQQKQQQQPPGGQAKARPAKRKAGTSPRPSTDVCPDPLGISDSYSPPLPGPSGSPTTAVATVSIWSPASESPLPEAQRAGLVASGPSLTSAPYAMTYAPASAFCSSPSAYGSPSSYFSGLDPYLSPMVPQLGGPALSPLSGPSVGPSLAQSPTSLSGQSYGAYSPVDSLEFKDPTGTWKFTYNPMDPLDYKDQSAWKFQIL
# In short: as §1
# ETV1 = ETV1 (Homo sapiens, UniProt P50549 1-477); conditions: protein: recombinant; tags: N-terminal GST; dsDNA, one strand shown
# ETV1, sequence (P50549 whole entry): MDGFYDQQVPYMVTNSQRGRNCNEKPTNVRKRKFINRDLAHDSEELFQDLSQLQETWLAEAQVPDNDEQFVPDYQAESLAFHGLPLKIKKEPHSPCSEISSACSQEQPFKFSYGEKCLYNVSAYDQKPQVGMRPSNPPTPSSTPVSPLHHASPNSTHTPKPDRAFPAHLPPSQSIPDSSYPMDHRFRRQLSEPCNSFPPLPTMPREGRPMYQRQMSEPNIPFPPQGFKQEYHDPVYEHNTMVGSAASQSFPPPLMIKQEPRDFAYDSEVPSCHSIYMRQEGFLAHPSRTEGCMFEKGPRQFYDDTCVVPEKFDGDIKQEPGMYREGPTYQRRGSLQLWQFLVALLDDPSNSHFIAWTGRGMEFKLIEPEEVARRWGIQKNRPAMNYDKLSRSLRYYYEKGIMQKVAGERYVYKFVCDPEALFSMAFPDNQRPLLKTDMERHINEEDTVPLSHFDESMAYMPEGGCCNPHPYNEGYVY
# In short: as §1
sequence,measurement,setting,value
TAGCAA,binding signal,FLI1,"1.15 fold enrichment (6-mer frequency, TF over GST control)"
same,binding signal,ELK1,"1.21 fold enrichment (6-mer frequency, TF over GST control)"
same,binding signal,GABPA,"1.21 fold enrichment (6-mer frequency, TF over GST control)"
same,binding signal,ERG,"1.17 fold enrichment (6-mer frequency, TF over GST control)"
same,binding signal,ELF1,"1.23 fold enrichment (6-mer frequency, TF over GST control)"
same,binding signal,EHF,"1.23 fold enrichment (6-mer frequency, TF over GST control)"
same,binding signal,SPI1,"1.21 fold enrichment (6-mer frequency, TF over GST control)"
same,binding signal,SPIB,"1.34 fold enrichment (6-mer frequency, TF over GST control)"
same,binding signal,ELK3,"1.24 fold enrichment (6-mer frequency, TF over GST control)"
same,binding signal,FEV,"1.17 fold enrichment (6-mer frequency, TF over GST control)"
same,binding signal,ETV5,"1.33 fold enrichment (6-mer frequency, TF over GST control)"
same,binding signal,HSF1,"1.59 fold enrichment (6-mer frequency, TF over GST control)"
same,binding signal,SPIC,"1.14 fold enrichment (6-mer frequency, TF over GST control)"
same,binding signal,ELF4,"1.34 fold enrichment (6-mer frequency, TF over GST control)"
same,binding signal,ELK4,"1.38 fold enrichment (6-mer frequency, TF over GST control)"
same,binding signal,ETV2,"1.36 fold enrichment (6-mer frequency, TF over GST control)"
same,binding signal,ELF3,"1.36 fold enrichment (6-mer frequency, TF over GST control)"
same,binding signal,CRX,"1.46 fold enrichment (6-mer frequency, TF over GST control)"
same,binding signal,ETV1,"1.23 fold enrichment (6-mer frequency, TF over GST control)"
